# Assay results from PubChem BioAssay (NCATS).
# Inconclusive results are not listed. A call without a number means that no potency is given here. Unmarked numbers belong to inactive results. Calls of active or inactive are those of the source. The call rests on the fitted dose curve; in most records, active means well fitted inhibition curve with a large enough effect; inconclusive means small, poorly fitted or top-dose-only effect; inactive means flat fitted curve, though single readings scatter.
# Legend:
# [1] = tested on: PC15; test: qHTS profiling for inhibitors of Plasmodium falciparum proliferation (AID 504749); further: potency means the concentration at half of the fitted maximal effect; conditions: P. falciparum in erythrocytes, SYBR Green DNA, 72 h; series mostly up to 28.7 µM
# Procedure, shortened: (§1)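 SYBR Green fluorescence of parasite DNA, read after lysis and overnight dark incubation, measured growth over 72 h in erythrocyte culture at 0.3% parasitemia and 2.5% hematocrit. Data normalised to DMSO and 0.29 uM artemisinin, with plate-drift correction.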
# [2] = tested on: PC26; test: as above; conditions: P. falciparum in erythrocytes, SYBR Green DNA, 72 h; series mostly up to 28.7 µM
# Procedure, shortened: as §1
# [3] = tested on: PC49; test: as above; conditions: P. falciparum in erythrocytes, SYBR Green DNA, 72 h; series mostly up to 28.7 µM
# Procedure, shortened: as §1
# [4] = tested on: SC27B; test: as above; conditions: P. falciparum in erythrocytes, SYBR Green DNA, 72 h; series mostly up to 28.7 µM
# Procedure, shortened: as §1
# [5] = tested on: TAB109; test: as above; conditions: P. falciparum in erythrocytes, SYBR Green DNA, 72 h; series mostly up to 28.7 µM
# Procedure, shortened: as §1
# [6] = tested on: TAB113; test: as above; conditions: P. falciparum in erythrocytes, SYBR Green DNA, 72 h; series mostly up to 28.7 µM
# Procedure, shortened: as §1
# [7] = tested on: TAB165; test: as above; conditions: P. falciparum in erythrocytes, SYBR Green DNA, 72 h; series mostly up to 28.7 µM
# Procedure, shortened: as §1
# [8] = tested on: W2; test: as above; conditions: P. falciparum in erythrocytes, SYBR Green DNA, 72 h; series mostly up to 28.7 µM
# Procedure, shortened: as §1
# [9] = tested on: MCC-13; test: qHTS assay to identify novel small-molecules to repurpose for Merkel cell carcinoma treatment (AID 1296009); conditions: MCC and control cell lines, CellTiter-Glo viability, 72 h; series mostly up to 46 µM
# Procedure, shortened: (§2)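 Cell viability, measured as CellTiter-Glo luminescence, was normalized between DMSO and no-cell wells. The cells had been exposed to 8- or 11-point compound dilutions for 72 hr at 37 degree celsius.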
# [10] = tested on: MCC-26; test: as above; conditions: MCC and control cell lines, CellTiter-Glo viability, 72 h; series mostly up to 46 µM
# Procedure, shortened: as §2
# [11] = tested on: MKL-1; test: as above; conditions: MCC and control cell lines, CellTiter-Glo viability, 72 h; series mostly up to 46 µM
# Procedure, shortened: as §2
# [12] = tested on: MKL-2; test: as above; conditions: MCC and control cell lines, CellTiter-Glo viability, 72 h; series mostly up to 46 µM
# Procedure, shortened: as §2
# [13] = tested on: NIH3T3; test: as above; conditions: MCC and control cell lines, CellTiter-Glo viability, 72 h; at 44.8 µM (top of the series) unless noted
# Procedure, shortened: as §2
# Further: nearly all actives have a fitted effect of over 60% in size.
SMILES,Potency [1],Potency [2],Potency [3],Potency [4],Potency [5],Potency [6],Potency [7],Potency [8],Potency [9],Potency [10],Potency [11],Potency [12],outcome [13]
CCN(CC)C(=O)N1CCN(C)CC1,inactive,inactive,inactive,inactive,inactive,inactive,inactive,inactive,inactive,inactive,inactive,inactive,–
C1CCc2nnnn2CC1,inactive,inactive,inactive,inactive,inactive,inactive,inactive,inactive,–,–,–,–,–
COc1cc(NS(C)(=O)=O)ccc1Nc1c2ccccc2nc2ccccc12,2.82 µM (active),5.36 µM (active),3.16 µM (active),2.24 µM (active),3.16 µM (active),2 µM (active),2.24 µM (active),2.13 µM (active),–,–,–,–,–
C[C@@H]1CN(CCCn2c3ccccc3c3ccccc32)C[C@H](C)N1,–,–,–,–,11.2 µM (active),–,7.08 µM (active),2.39 µM (active),–,inactive,–,–,–
C#C[C@]1(O)CC[C@H]2[C@@H]3CCC4=CC(=O)CC[C@@H]4[C@H]3CC[C@@]21C,–,–,–,–,–,–,–,–,inactive,inactive,inactive,inactive,–
c1ccc(-c2ccc(C(c3ccccc3)n3ccnc3)cc2)cc1 (stereo not drawn),11.2 µM (active),12 µM (active),–,6.31 µM (active),8.91 µM (active),11.2 µM (active),2.82 µM (active),5.36 µM (active),inactive,inactive,–,–,–
CC(O)C(=O)O (stereo not drawn),inactive,inactive,inactive,inactive,inactive,inactive,inactive,inactive,–,–,–,–,–
O=C(OCCOCCO)c1ccccc1Nc1cccc(C(F)(F)F)c1,inactive,inactive,inactive,inactive,inactive,inactive,inactive,inactive,–,–,–,–,–
CCN(CC)CCNC(=O)COc1ccc(Cl)cc1,inactive,–,–,11.2 µM (active),–,inactive,11.2 µM (active),13.5 µM (active),–,–,–,–,–
C#C[C@]1(OC(C)=O)CC[C@H]2[C@@H]3CCC4=C[C@@H](OC(C)=O)CC[C@@H]4[C@H]3CC[C@@]21C,inactive,inactive,inactive,inactive,inactive,inactive,inactive,inactive,–,–,–,–,–
CN1C2CCC1CC(OC(=O)c1c[nH]c3ccccc13)C2 (stereo not drawn),–,–,inactive,inactive,inactive,inactive,inactive,inactive,–,–,–,–,–
C[C@H]1[C@H](NC(=O)/C(=N/OC(C)(C)C(=O)O)c2csc(N)n2)C(=O)N1S(=O)(=O)O (stereo in doubt),inactive,inactive,inactive,inactive,inactive,inactive,inactive,inactive,inactive,–,inactive,inactive,–
CC(C)NC[C@@H](O)COc1cccc2ccccc12,8.91 µM (active),–,–,–,12.6 µM (active),–,7.94 µM (active),1.69 µM (active),–,–,–,–,–
CCCCCCCCCCCCCCCCOP(=O)([O-])OCC[N+](C)(C)C,inactive,inactive,inactive,inactive,inactive,inactive,inactive,–,inactive,inactive,–,–,–
Oc1c(Cl)cc(Cl)cc1Sc1cc(Cl)cc(Cl)c1O,inactive,inactive,inactive,inactive,inactive,inactive,inactive,inactive,–,–,–,–,–
NC(=O)c1cc[n+](CC2=C(C(=O)[O-])N3C(=O)[C@@H](NC(=O)Cc4cccs4)[C@H]3SC2)cc1,–,–,–,–,–,–,–,–,inactive,–,inactive,inactive,inactive
CC(C)(CO)[C@@H](O)C(=O)NCCCO,inactive,inactive,inactive,inactive,inactive,inactive,inactive,inactive,inactive,inactive,inactive,inactive,inactive
CN1C(CCl)Nc2cc(Cl)c(S(N)(=O)=O)cc2S1(=O)=O (stereo not drawn),inactive,inactive,inactive,inactive,inactive,inactive,inactive,inactive,–,–,–,–,–
CC(Cc1cccc(C(F)(F)F)c1)NCCOC(=O)c1ccccc1 (stereo not drawn),inactive,inactive,inactive,inactive,inactive,inactive,inactive,–,inactive,inactive,inactive,inactive,inactive
CC(C)COC(=O)OCN1C(=O)CN(CCN2CC(=O)N(COC(=O)OCC(C)C)C(=O)C2)CC1=O,inactive,inactive,inactive,inactive,inactive,inactive,inactive,inactive,–,–,–,–,–
C[C@]12CC[C@@H]3c4ccc(O)cc4CC[C@H]3[C@@H]1CC[C@@H]2O,inactive,inactive,inactive,inactive,inactive,inactive,inactive,inactive,–,–,–,–,–
CCN1CCCC1=O,inactive,inactive,inactive,inactive,inactive,inactive,inactive,inactive,–,–,–,–,–
